“And” between values parts separate entries of the source, which are not always exact repeats. Equal entries are not always repeated. Results filed as inconclusive are left out. A call without a number means that no potency is given here. Some structures have more than one record in an assay (separate samples or runs), and their calls can disagree. The source made the active and inactive calls. Calls come from the whole dose curve; as a rule, active = well fitted curve in the direction sought with a large enough effect in the repeat runs; inconclusive = weak or mixed curves; inactive = no such curve, though single readings can be large; an effect the other way counts as inactive or inconclusive.
assay: qHTS RealTime-Glo MT Cell Viability Assay in HepG2 cells - 24 hour (AID 1224867); conditions: RealTime-Glo luminescence; series mostly up to 76.8 µM
Procedure, shortened: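 HepG2 cells (600/well) were dispensed with RealTime-Glo reagents, incubated 5 h at 37 °C, then treated with compounds in DMSO for up to 40 h. Nonlytic NanoLuc luminescence reflecting viable cells was read at each stated time point.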
Note: nearly all actives have a fitted effect of over 50% in size.
Potency is the fitted concentration of half-maximal effect.

Row | SMILES | Potency
1 | O=C(Nc1ccccc1SSc1ccccc1NC(=O)c1ccccc1)c1ccccc1 | inactive and 49 µM (active)
2 | CN(C)c1ccc(C(=C2C=CC(=[N+](C)C)C=C2)c2ccccc2)cc1 | 11 µM (active) and 8.49 µM (active) and 7.56 µM (active)
3 | CCn1c2ccccc2c2cc(N)ccc21 | inactive
4 | c1cc(C(c2ccc(OCC3CO3)cc2)C(c2ccc(OCC3CO3)cc2)c2ccc(OCC3CO3)cc2)ccc1OCC1CO1 (configuration not stated) | inactive
5 | CCCCCCCCCCCCCC[P+](CCCC)(CCCC)CCCC | 21.8 µM (active) and 13.8 µM (active)
6 | CCCCC(CC)COC(=O)CC(C(=O)OCC(CC)CCCC)S(=O)(=O)O (configuration not stated) | inactive
7 | CC(C)CCCCCCc1ccc(O)cc1 | 22.3 µM (active) and inactive
8 | Cc1cccc(O)c1C | inactive

assay: qHTS RealTime-Glo MT Cell Viability Assay in HEK293 cells - 32 hour (AID 1224868); conditions: RealTime-Glo luminescence; series mostly up to 76.8 µM
Procedure, shortened: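 HEK293 cells seeded with NanoLuc/prosubstrate reagent, rested 5 h at 37 C, then dosed and kept at 37 C up to 40 h. Nonlytic real-time luminescence from viable cells read at 0, 8, 16, 24, 32 and 40 h.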

Row | SMILES | Potency
9 | Nc1ccc(O)cc1 | 32.1 µM (active) and inactive
10 | CCc1cc(C(C)(C)C)c(O)c(C(C)(C)C)c1 | inactive
11 | CCN(CC)C(=S)SSC(=S)N(CC)CC | 174 nM (active) and 89.1 nM (active) and 13.4 µM (active)
12 | Oc1ccc(Cl)cc1Cc1cc(Cl)ccc1O | 19.8 µM (active) and 49 µM (active)
13 | C/C=C/c1ccc(OCC)c(O)c1 | inactive
14 | O=C1OC2(c3ccc(O)cc3Oc3cc(O)ccc32)c2ccccc21 | inactive
15 | CC(C)(C)c1ccc(O)c(C(C)(C)C)c1 | 38.7 µM (active)
16 | CC[C@H]1CN2CCc3cc(OC)c(OC)cc3[C@@H]2C[C@@H]1C[C@H]1NCCc2cc(OC)c(OC)cc21 | 15.5 nM (active) and 42.5 nM (active)
17 | COc1nc(C)nc(Cl)c1NC1=NCCN1 | inactive
18 | O=C(O)c1cn(-c2ccc(F)cc2)c2cc(N3CCNCC3)c(F)cc2c1=O | inactive
19 | CC(N)=O | inactive
20 | CC1=C(C=O)C(C)(C)CC=C1 | inactive
21 | O=C1Nc2ccccc2C1(c1ccc(O)cc1)c1ccc(O)cc1 | 49 µM (active) and inactive
22 | COc1ccc(CCN2CCC(Nc3nc4ccccc4n3Cc3ccc(F)cc3)CC2)cc1 | 6.3 µM (active) and 15.1 µM (active)
23 | CC(COc1ccccc1)N(CCCl)Cc1ccccc1 (configuration not stated) | 49.5 µM (active) and 49 µM (active)
24 | Nc1nc2ccccc2[nH]1 | inactive
25 | CCN(CC)CCOc1ccc(/C(=C(\Cl)c2ccccc2)c2ccccc2)cc1 | 14.1 µM (active) and 19 µM (active)

Row | SMILES | Potency
26 | Oc1c(Cl)cc(Cl)cc1Sc1cc(Cl)cc(Cl)c1O | 19.5 µM (active) and 15.5 µM (active)
27 | C[N+]1([O-])CCOCC1 | inactive
28 | Cc1cc(C2(c3cc(C)c(O)cc3C)OS(=O)(=O)c3ccccc32)c(C)cc1O | inactive
29 | CC(C)(O)CCC(C)(C)O | inactive
30 | CC(=O)OCCOCCOCCOC(C)=O | inactive
31 | O=C(O[C@@H]1Cc2c(O)cc(O)cc2O[C@@H]1c1cc(O)c(O)c(O)c1)c1cc(O)c(O)c(O)c1 | 7.48 µM (active)
32 | O=C(Cl)c1cccc(C(=O)Cl)c1 | inactive
33 | CCCOC(=O)c1cc(O)c(O)c(O)c1 | 38.9 µM (active)
34 | CCCCCCCCCCCCc1ccccc1O | 48.3 µM (active) and 49 µM (active)
35 | C=C(C)C(=O)O | inactive
36 | Nc1cc(Cl)c(-c2cc(Cl)c(N)cc2Cl)cc1Cl | 6.91 µM (active) and 1.74 µM (active)
37 | CN(C)c1ccc(C(=C2C=CC(=[N+](C)C)C=C2)c2ccccc2)cc1 | 2.13 µM (active) [middle of 4 runs]
38 | CCn1c2ccccc2c2cc(N)ccc21 | inactive
39 | c1cc(C(c2ccc(OCC3CO3)cc2)C(c2ccc(OCC3CO3)cc2)c2ccc(OCC3CO3)cc2)ccc1OCC1CO1 (configuration not stated) | inactive
40 | CCCCCCCCCCCCCC[P+](CCCC)(CCCC)CCCC | 173 nM (active) and 219 nM (active)
41 | CC(C)CCCCCCc1ccc(O)cc1 | 2.23 µM (active)
42 | Cc1cccc(O)c1C | inactive

Reference: PubChem BioAssay (Tox21)
